# Test results taken from PMC5540273 (PLoS ONE, 2017).
# Assays:
# Conditions in all cases: concentration: 1 μM,replicates: in singlicate; n = 1
# [1] = test system: FGFR1
# [2] = test system: FGFR2
# [3] = test system: FGFR3
# [4] = test system: FGFR4
# [5] = test system: FGR
# [6] = test system: FLT1
# [7] = test system: FLT3-autoinhibited
# [8] = test system: FLT3
# [9] = test system: FLT4
# [10] = test system: FRK
# [11] = test system: FYN
# [12] = test system: GAK
# [13] = test system: T1, GCN2(Kin.Dom.2,S808G)
# T1 construct: gene EIF2AK4
# [14] = test system: GRK1
# [15] = test system: T2, GRK2
# T2 construct: gene ADRBK1
# [16] = test system: T3, GRK3
# T3 construct: gene ADRBK2
# [17] = test system: GRK4
# [18] = test system: GRK7
# [19] = test system: GSK3A
# [20] = test system: GSK3B
# 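Also: KINOMEscan kinase panel screen.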
Structure (SMILES),%Inh [1] [%],%Inh [2] [%],%Inh [3] [%],%Inh [4] [%],%Inh [5] [%],%Inh [6] [%],%Inh [7] [%],%Inh [8] [%],%Inh [9] [%],%Inh [10] [%],%Inh [11] [%],%Inh [12] [%],%Inh [13] [%],%Inh [14] [%],%Inh [15] [%],%Inh [16] [%],%Inh [17] [%],%Inh [18] [%],%Inh [19] [%],%Inh [20] [%]
Cc1ccc2c(-c3ccnc(Nc4ccc(C(F)(F)F)cc4)n3)cnn2n1 [GW819776],5,0,0,6,4,0,0,59,0,20,9,0,3,28,0,3,21,0,74,36
CCNCC(Cc1ccccc1)NC(=O)c1cc(Br)c(-c2ccnc3[nH]ccc23)s1.Cl.Cl (stereo not drawn) [GSK1383280],88,81,61,68,22,54,9,69,49,17,0,51,43,89,61,83,0,91.9,0,14
CN1CCN(CCCNc2nccc(-c3c(-c4ccc(F)cc4)nn4cc(C(N)=O)ccc34)n2)CC1 [GW622475],28,0,8,0,0,54,1,10,28,0,9,87,5,0,0,0,9,0,33,33
COc1cc2c(Nc3ccc(NC(=O)c4ccccc4)cc3)ncnc2cc1OCCCN1CCOCC1 [GSK301329],0,0,6,0,35,26,0,35,5,7,49,0,4,10,0,0,12,0,0,11
Cc1ccc(CC(=O)N2CCc3cc(-c4cn(C)c5ncnc(N)c45)ccc32)cc1 [GSK2634758],14,14,2,0,37,32,0,40,0,0,41,34,42,0,0,24,0,0,9,0
Cn1ccc2ncnc(Oc3ccc(NC(=O)Nc4cccc(C(F)(F)F)c4)c(Cl)c3)c21,,10,0,14,5,99.6,0,84,99.9,94.9,0,1,21,32,0,0,0,0,28,0
Cn1ccc2ncnc(Oc3ccc(NC(=O)Nc4cc(C(C)(C)C)on4)c(Cl)c3)c21,,72,23,73,32,97.6,15,99.9,99.8,96.3,35,13,0,16,62,1,0,8,0,0
COC(=O)c1cccc(NC(=O)NC2CCN(c3ccnc(Nc4cc(OC)c(OC)c(OC)c4)n3)C2)c1 (stereo not drawn) [GSK1379767],0,0,32,0,25,13,4,33,14,17,9,27,0,13,0,49,0,0,2,0
CNC(=O)c1ccccc1Nc1nc(Nc2cccc(CS(C)(=O)=O)c2)ncc1C.O=CO [GSK1520489],99.9,99.3,99.8,94.6,99.2,98.2,89,99.1,100,98.2,98.9,94.7,100,8,0,100,85,40,25,34
CS(=O)(=O)c1cccc(CNc2nc(Nc3ccc4c(c3)[C@@H]3C[C@@H]4CNC3=O)ncc2C(F)(F)F)c1,86,85,73,92.1,31,94.4,75,99.6,99.4,0,0,26,57,28,0,0,27,0,74,0
COC(=O)c1cccc(NC(=O)NC2CCN(c3ccnc(NCc4ccc(F)cc4)n3)CC2)c1 [GSK1379860],3,27,11,0,11,42,24,0,38,16,10,0,0,0,0,38,0,0,6,8
COc1cc(Nc2nccc(N3CCC(NC(=O)c4cccc(C#N)c4)C3)n2)cc(OC)c1OC (stereo not drawn) [GSK1379751],0,0,5,7,37,0,0,44,11,0,0,47,9,0,0,33,0,0,0,5
CSc1nccc(-c2c(-c3ccc(F)cc3)ncn2CCCN2CCOCC2)n1.Cl [SB-217146],0,0,0,0,0,0,0,0,0,0,0,6,0,45,0,11,10,0,0,18
COc1cccc(CNC(=O)NC2CCN(c3ccnc(Nc4cc(OC)c(OC)c(OC)c4)n3)C2)c1 (stereo not drawn) [GSK1379765],0,49,23,2,18,26,14,47,23,21,12,0,0,0,0,19,74,0,0,7
O=C(Nc1ccc(Oc2ccc3nc(NC(=O)C4CC4)cn3n2)c(F)c1)c1cccn(-c2ccccc2)c1=O,0,9,11,6,73,98.3,43,98.2,99.4,45,15,0,20,0,0,0,21,0,25,0
CN1CCN(CCNc2nc3cc(Oc4ccc(NC(=O)Nc5cc(C(F)(F)F)ccc5F)cc4)ccc3[nH]2)CC1.Cl.Cl [GW768504],6,0,0,0,0,90.7,0,98.1,49,69,0,0,24,0,0,0,17,0,20,0
